Reference: the supplement of paper PMC4840960

tested on: E18 rat cortical neuron-glia co-culture; experiment: myelination (MBP fiber length per Olig2+ nucleus), % of 1 µM DAPT response (DMSO = 0) (% of DAPT); higher = more myelination, active = 50 or more; details: 1 µM; treatment time: 8 days (DIV5-DIV13)
Method in brief: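 Four 10X fields in each of duplicate wells were analysed after cultures were fixed in 4 % paraformaldehyde and immunostained for MBP and Olig2, with DAPI as the nuclear counterstain. The cultures were papain-dissociated primary E18 rat cortical co-cultures at 20,000 cells/well on poly-d-lysine/laminin 96-well plates, dosed with library compounds at 1 or 5 µM in myelination medium from DIV5 to DIV13. The myelination readout was continuous straight MBP fiber length per Olig2+ nucleus, with 0.1 % DMSO set to 0 and a 1 µM positive control set to 100.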

myelination, inactive:
CO[C@H]1/C=C/O[C@@]2(C)Oc3c(C)c(O)c4c(O)c(c(/C=N/N5CCN(C)CC5)c(O)c4c3C2=O)NC(=O)/C(C)=C\C=C\[C@H](C)[C@H](O)[C@@H](C)[C@@H](O)[C@@H](C)[C@H](OC(C)=O)[C@@H]1C [Rifampicin] 12.6
COc1ccc2cc(CCC(C)=O)ccc2c1 [Nabumetone] -8.32
Nc1ncnc2c1ncn2[C@@H]1O[C@H](CO)[C@@H](O)[C@H]1O [Adenosine] -4.96
Cc1noc(NS(=O)(=O)c2ccc(N)cc2)c1C [Sulfisoxazole] -3.97
CC(=O)OCC(=O)[C@@]1(O)CC[C@H]2[C@@H]3CCC4=CC(=O)CC[C@]4(C)[C@H]3C(=O)C[C@@]21C [Cortisone acetate] -45.2
COc1cc(CNC(=O)CCCC/C=C\C(C)C)ccc1O [Zucapsaicin] -19.7
CN1CCN2c3ncccc3Cc3ccccc3C2C1 (stereo unspecified) [Mirtazapine] -13.9
COCCOC(=O)C1=C(C)NC(C)=C(C(=O)OC(C)C)C1c1cccc([N+](=O)[O-])c1 (stereo unspecified) [Nimodipine] -18.6
CC1(C)S[C@@H]2[C@H](NC(=O)[C@H](N)c3ccccc3)C(=O)N2[C@H]1C(=O)O [Ampicillin] -16.3
C=C1/C(=C\C=C2/CCC[C@]3(C)[C@@H]([C@H](C)CCCC(C)(C)O)CC[C@@H]23)C[C@@H](O)C[C@@H]1O [Calcitriol] -11.1
CN(C)CCOC(C)(c1ccccc1)c1ccccn1 (stereo unspecified) [Doxylamine] -13.6
CNCC[C@H](Oc1cccc2ccccc12)c1cccs1 [Duloxetine] -25.8
COc1cc(N)c(Cl)cc1C(=O)NC1CCN(CCCOc2ccc(F)cc2)CC1OC (stereo unspecified) [Cisapride] -1.62
CCN(CC)CCNC(=O)c1cc(Cl)c(N)cc1OC [Metoclopramide] -6.65
CCC(C)(C)C(=O)O[C@H]1C[C@@H](C)C=C2C=C[C@H](C)[C@H](CC[C@@H]3C[C@@H](O)CC(=O)O3)[C@H]21 [Simvastatin] -17.5
C[C@]12CCC(=O)C=C1CC[C@@H]1[C@@H]2[C@@H](O)C[C@@]2(C)[C@H]1CC[C@]2(O)C(=O)CO [Hydrocortisone] -10.9
CCN(CC)CCNC(=O)c1ccc(N)cc1 [Procainamide] -8.23
Nc1ccn([C@H]2CC[C@@H](CO)O2)c(=O)n1 [Zalcitabine] 3.9
CC(=O)OCC(=O)NCCCOc1cccc(CN2CCCCC2)c1 [Roxatidine acetate] -10.7
C[C@H]1C[C@H]2[C@@H]3CCC4=CC(=O)C=C[C@]4(C)[C@@]3(F)[C@@H](O)C[C@]2(C)[C@@]1(O)C(=O)CCl [Clobetasol] 7.06
CN(C)CCCN1c2ccccc2CCc2ccccc21 [Imipramine] -3.36
CCOC(=O)[C@H](CCc1ccccc1)N[C@@H](C)C(=O)N1Cc2ccccc2C[C@H]1C(=O)O [Quinapril] -0.422
O=C(CCCN1CC=C(n2c(=O)[nH]c3ccccc32)CC1)c1ccc(F)cc1 [Droperidol] -4.1
CCOC(=O)c1ccc(OC(=O)CCCCCNC(=N)N)cc1 [Gabexate] -20.3
CN(C)CCc1c[nH]c2ccc(Cn3cncn3)cc12 [Rizatriptan] -15
CCC1=C[C@@H]2CN(C1)Cc1c([nH]c3ccccc13)[C@@](C(=O)OC)(c1cc3c(cc1OC)N(C)[C@H]1[C@@](O)(C(=O)OC)[C@H](OC(C)=O)[C@]4(CC)C=CCN5CC[C@]31[C@@H]54)C2 [Vinorelbine] -6.45
CN(C)CCN(Cc1ccccc1)c1ccccn1 [Tripelennamine] -35.6
O=C(c1ccc(OCCN2CCCCC2)cc1)c1c(-c2ccc(O)cc2)sc2cc(O)ccc12 [Raloxifene] -12.3
Nc1nc2c(ncn2COCCO)c(=O)[nH]1 [Acyclovir] -11.9
COc1cc(C)c(Cc2cnc(N)nc2N)cc1OC [Ormetoprim] -31.5

myelination, 62.1:
CN1CCN(c2c(F)cc3c(=O)c(C(=O)O)cn4c3c2SCC4)CC1 [Rufloxacin]
